The supplement of paper PMC6555819

The sequences below were run on VDR:RXRa (NR concentration 270 nM, RXRa partner concentration 90 nM) (assay: PBM binding z-score (relative to random genomic background probes); higher = stronger binding; sequences stand for … in GC…GCGATTGACAGCGTAGAATGAAGG).
Method: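 Protein-binding microarray (Agilent 4x180K custom design, double-stranded 60-nt probes: 5' GC cap, 34-nt variable region, 24-nt constant primer region; full probe sequence given). Purified or IVT nuclear receptor:RXRα heterodimers (3:1 NR:RXRα, mostly 270:90 nM) or homodimers were incubated for 1 h in PBS with 2% milk and no ligand, then detected with Alexa488 antibodies. Fluorescence from o1-orientation probes (~5 replicates averaged) was converted to z-scores against 500 random hg19 background probes. Variable regions are seed direct-repeat (DR0–DR5) sites, all their single-nucleotide variants and half-site ablations.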
TCTTGTGGATCAACAGGAGGTTAAGAAAGATCGA gave a PBM binding z-score of 0.329. CGTCAAAGTTCAACTAAGGTAACGTACAGCACGC showed a PBM binding z-score of 4.64. With CATATAGGGTCAGCTAGGCCAGAGTAGGGACGGC the PBM binding z-score was 3.7. GCTGCTAGGTCAACTGATGGTCTGCTAAAGCTCG was tested, and the PBM binding z-score was 1.29. Work on CCGACTGGGGCAAGGTTACCATTACGCACAGCCA yielded a PBM binding z-score of 0.00135. For CCTACTGGGCCAACGGTCATTGATTCCAATGCTC, the PBM binding z-score was -0.502. For GATACAGGGCCAGCTAGAGGCCAGAGTATGGAAA, the PBM binding z-score was -0.843. Sequence TAGCCTAGGTCATTGGGCCAGTAAAGTACGCATC has a PBM binding z-score of 2.08. In the case of TCTTGTTGATCAAGCAGGTTAAGAAAGCCTGAGT, the PBM binding z-score is reported as 0.244. ATACCAATGTGATCGTGAGGTCGTTGATACTAAC gave a PBM binding z-score of 1.62. With AGAACGAGGGCAATGAGTTGCTAGCACGGGTGGC the PBM binding z-score was 3.91. GCGACTCGGGCAAAGCAGGTTACCATAAGGTTGG showed a PBM binding z-score of -0.491. CCGACTGGGGCATAAGGTTACCACAAGCCAGCCC was tested, and the PBM binding z-score was 0.105. With ATTCAAAGTTCATCTAGGTAACGTAAGATATGCT the PBM binding z-score was 4.93. CCTATTACTTGACCATAAGGGCAACCGAAGCTCG gave a PBM binding z-score of 0.976. ATATGTAGGTTACATCCGGATCATTCAGGCTATG was tested, and the PBM binding z-score was 0.945. Sequence CCGAGTAAGTTATGGGGCATTCAGGCAACGGTGA has a PBM binding z-score of -0.346. TTACCAAGGTGAAGGTCGTTTATCCCTCTGTAGA gave a PBM binding z-score of 1.66. Work on CCTACTGGGCCATCAGGTCTTTGATATCAACGTT yielded a PBM binding z-score of -0.244. CCTCGTTGGTCAAGGTCACACACGCTATAGGTAC was tested, and the PBM binding z-score was 3.93. Sequence GGAACGAGGGCAAAGTTGACAGCATCTGTCGACG has a PBM binding z-score of 1.6. GCATATAGGTAATCCAAGGTGAAAGTCCGATTGT gave a PBM binding z-score of 0.373. For ATCTCTAGGTACCAAGTTCAGTGAAAGAGAGGAC, the PBM binding z-score was 1.64. In the case of ATCGAAAGGTCGACGAGGTGAGTTTACACCGTTT, the PBM binding z-score is reported as 5.25. For CCTAATTGGTCAAGGTCACACACGCTATAGGTAC, the PBM binding z-score was 4.03. Sequence CGAACTAGGTCATTGACCGGACAGTGAATAGTAA has a PBM binding z-score of 1.96. In the case of CTCGAAAAGTCGGTTGAGGTGAGTATACGGATAA, the PBM binding z-score is reported as -0.065. CAAACTACGTCAAGAGGTCAAAGTCCGCTTCCCG showed a PBM binding z-score of 5.03. For CCTTGGAGGACAACAGGAGGTCAGAGCTGCCAGA, the PBM binding z-score was 1.99. Work on CTCGAAAGGTCGGTTGAGGTGAGTATGCGGATAA yielded a PBM binding z-score of 2.15. AAATGTAGGTTACATCCGGGTCATTCAGGCTATG gave a PBM binding z-score of 4.17. In the case of CCGACTGGGGCAAAGGTTAACATACTCAGTACGA, the PBM binding z-score is reported as 2.2. Sequence TCTATTAGTTGAAGGGTAACCGACGAGTCCGTTT has a PBM binding z-score of 1.2. Work on CAAACTATGTCAAAGGTCAAAGTCGAGCCAACCA yielded a PBM binding z-score of 5.41. In the case of CGTCCAAGGTCAAAGGTCTGTGAAGAGATGACGG, the PBM binding z-score is reported as 4.54. GATATTAGTTGAAAGGGCAACCGAATGATTCTCG showed a PBM binding z-score of 0.661. CCTAGTTGGTCAGGAGTTCACACACCGGATATGA gave a PBM binding z-score of 3.54. ACAGACAGGTGATGAAGGTAACACAGGCTATCAT was tested, and the PBM binding z-score was 0.561. CGTCCAAGGTCAGCAGGTCAGTTAAAGCGACGTG was tested, and the PBM binding z-score was 4.23. With CCTGACGGGTCACTGACAGGTTATAGCATTTGGA the PBM binding z-score was 2.94.
